# FLuc modulator = counter-screen for miR-21 project: firefly luciferase inhibitors or activators; hit rate 6.9% among 360,000; P08659; purified FLuc, Km substrates, luminescence inhibition; AID 588342; Potency, µM (series often up to 57.5 µM), for the others: at the top dose activity change, negative = inhibition, usual class: inhibitors;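 further: plate controls were vehicle for no effect and reference inhibitor for full effect; nearly all actives have a fitted effect of over 55% in size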
# Target sequence (P08659 whole entry, looked up): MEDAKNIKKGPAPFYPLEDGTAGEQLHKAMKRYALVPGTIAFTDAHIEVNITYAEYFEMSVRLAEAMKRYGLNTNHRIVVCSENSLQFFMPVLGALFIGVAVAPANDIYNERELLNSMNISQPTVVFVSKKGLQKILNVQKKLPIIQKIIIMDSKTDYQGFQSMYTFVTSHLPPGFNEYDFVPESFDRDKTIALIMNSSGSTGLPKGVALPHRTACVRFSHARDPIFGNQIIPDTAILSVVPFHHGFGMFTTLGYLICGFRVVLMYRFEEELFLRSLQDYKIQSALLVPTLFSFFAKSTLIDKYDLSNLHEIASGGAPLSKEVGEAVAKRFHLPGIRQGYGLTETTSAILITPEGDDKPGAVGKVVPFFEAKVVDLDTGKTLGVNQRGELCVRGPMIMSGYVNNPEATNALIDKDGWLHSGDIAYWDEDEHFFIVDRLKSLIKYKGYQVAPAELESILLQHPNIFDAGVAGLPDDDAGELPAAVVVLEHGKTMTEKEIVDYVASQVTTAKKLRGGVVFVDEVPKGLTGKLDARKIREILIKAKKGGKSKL
#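 Purified P. pyralis luciferase, 10 nM final, with Km-level 10 uM D-luciferin and 10 uM ATP in 50 mM Tris acetate pH 7.5, 10 mM Mg acetate, 0.01% Tween-20, 0.05% BSA; 6-point qHTS titration about 60 µM downward; luminescence read.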
# Rab9 promoter act = activates the Rab9 promoter. Potency, µM (doses to about 9.22 µM), for the others: at the top dose activation, negative = inhibition, hits mostly activators. Huh7 Rab9 promoter-luciferase reporter, luminescence, 24 h. hit rate 2.8% among 320,000. AID 485297; further: % of control where 0% means no effect; nearly all actives have a fitted effect of over 60% in size
#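 Luminescence read-out: Huh7 cells stably expressing Rab9-luciferase, treated 24 h with compound at 37 °C, then lysed with luciferase reagent for 10 min at ambient before reading.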
# NPC1 promoter act = activates the NPC1 promoter. hit rate 2.4% among 320,000. Huh7 NPC1 promoter luciferase reporter, 24 h. Potency, µM (doses to about 9.22 µM), for inactives: at the top dose activation, hits mostly activators; further: % of control where 0% means no effect; nearly all actives have a fitted effect of over 60% in size
#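 Huh7 cells stably carrying NPC1 promoter–luciferase, plated in Opti-MEM with 10% FBS for 2 h, were exposed to compound in DMSO for 24 h at 37 °C; luciferase reagent was added for 10 min and luminescence read.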
# ELG1 genotox = genotoxicity induction in ELG1-luciferase HEK293T cells; hit rate 1.3% among 330,000; Potency, µM (top dose mostly 46 µM), without a hit: top-dose activity change, positive = activation, most hits filed as activators; HEK293T ELG1-luciferase reporter, luminescence, 16 h; further: % of control where 0% means no effect; nearly all actives have a fitted effect of over 60% in size
#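 ELG1-luciferase HEK293T cells, 2,000/well; compound pinned in; 16 hr, 37 °C, 5% CO2; ONE-Glo, 30 min RT; luminescence on CCD imager.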
# SMN2 splice up = SMN2 splice variant enhancement; HEK293 SMN2-luciferase splicing reporter, luminescence, 30-36 h; Potency, µM (series often up to 46.1 µM), for inactives: at the top dose activity change, positive = activation, usual class: activators; hit rate 2.8% among 210,000; AID 1458; further: % of control where 0% means no effect; nearly all actives have a fitted effect of over 55% in size
#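 HEK293 cells carry an SMN2 minigene-luciferase reporter in which exon 7 inclusion puts luciferase in frame. Cells were seeded at 2000 cells/well, attached for 10-12 hours, then exposed to compounds for 30-36 hours at 37C before ONE-Glo luminescence.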
# Numbers without * were called inactive; ? = inconclusive; nt = not tested or not shown. Rows were chosen to be rich in hits. Some 7.4% of all compounds tested hit in one or more screens of this group. The call rests on the fitted dose curve; in most records, active means well fitted curve in the direction sought with a large enough effect; inconclusive means small, poorly fitted or top-dose-only effect, or another doubt; inactive means no such curve, though single readings can be large; an effect the other way counts as inactive or inconclusive. Potency means the concentration at half of the fitted maximal effect.
SMILES,FLuc modulator,Rab9 promoter act,NPC1 promoter act,ELG1 genotox,SMN2 splice up
Nc1nc2ccccc2n1/N=C/c1ccc2c(c1)OCO2,10.7µM*,3.98µM*,2µM*,?,nt
COCCNC(=O)c1ccc2c(=O)n(CCc3ccccc3)c(SCC(=O)CC(=O)OC)nc2c1,0.9%,nt,nt,nt,nt
CCNc1nc(NCc2ccc(F)cc2)c2cnn(C)c2n1,-7.2%,nt,nt,nt,nt
COc1ccc(CCNc2nc(-c3cccnc3)nc3ccccc23)cc1OC,-18.1%,-1.1%,0.2%,-3.1%,nt
CCc1ccc(CNC(=O)c2ccc3c(c2)nc2n3CCCCC2)cc1,13.5µM*,nt,nt,nt,nt
Cc1ccccc1OCC(=O)N/N=C/c1c(C)nn(-c2ccccc2)c1Cl,?,-7.7%,-6.2%,-0.4%,17.1%
Cc1ccc(-c2nc(C#N)c(NCC3CCCO3)o2)cc1 (stereo unspecified),21.3µM*,?,?,?,12.6µM*
COc1ccc(N2CCN(C(=O)Cn3ncc4c([nH]c5ccccc54)c3=O)CC2)cc1,3.1%,-9.9%,-4.8%,7.8%,nt
COc1ccc(Nc2nc(-c3c[nH]c4ccccc34)cs2)cc1,15.1µM*,20.1%,23.2%,12.8%,?
O=C(O)c1ccc(NC(=O)c2cn(-c3ccccc3)nc2-c2ccc(F)cc2)cc1,2.69µM*,?,22.1%,4.9%,nt
CCOC(=O)c1nn(-c2sc(C(=O)OC)c(C)c2C(=O)OC)cc1O,-1.6%,-1.6%,-0.3%,5.1%,?
C=C(c1ccccc1C)[n+]1ccccc1,0.0%,-4.4%,-3.6%,-7.9%,nt
COc1ccc(/C=N/NC(=O)c2nonc2C)cc1,1.9µM*,?,18.3%,?,?
CC(C)Nc1cc(N2CCN(C3CCCCC3)CC2)c2noc3c2c1C(=O)c1ccccc1-3,-5.0%,nt,nt,nt,0.3%
N/C(=N\OC(=O)Cc1ccccc1[N+](=O)[O-])c1cccc(Br)c1,?,1.1%,-1.5%,2.9%,nt
COC(=O)Cc1ccc(NC(=O)c2ccccc2Cl)cc1,15.1µM*,-2.4%,1.9%,15.1%,22.8%
O=C(Nc1nnc(Cc2ccccc2)s1)c1ccccc1,-17.8%,?,3.16µM*,?,nt
Cc1ccc(-c2nc3ccccc3[nH]2)cc1NC(=O)c1ccc2c(c1)OCO2,10.7µM*,3.4%,?,-2.1%,2.5%
CC(=C\c1ccccc1)/C=C1/SC(=S)N(CCC(=O)Nc2ccccn2)C1=O,-16.3%,-0.4%,-0.9%,3.6%,nt
Cc1csc(NC(=O)Cc2coc3cc(C)c(C(C)C)cc23)n1,0.8%,-4.7%,1.3%,-5.2%,?
CNS(=O)(=O)c1cn(CC(=O)Nc2ccc(OC)cc2OC)cc1S(=O)(=O)NC,-2.0%,nt,nt,nt,nt
CN(C)c1ccc(/C=N/NC(=O)c2cnc3ccccc3c2)cc1,?,2.0%,12.2%,7.5%,nt
O=C(N/N=C/c1ccc2c(c1)OCO2)c1ccc2c(c1)OCCO2,1.9µM*,?,?,?,11.2µM*
O=C(COC(=O)c1cc(-c2ccccc2)nc2ccccc12)c1ccc(Br)cc1,-12.6%,nt,nt,nt,-2.9%
COc1ccc(N2C(N)=C(C#N)C(c3cc(CN4CCOCC4)cs3)C3=C2CCCC3=O)cc1 (stereo unspecified),-0.1%,nt,nt,nt,nt
SMILES,FLuc modulator,Rab9 promoter act,NPC1 promoter act,ELG1 genotox,SMN2 splice up
Cc1ccc(N/N=C(\C#N)C(=N)N2CCCCC2)cc1,5.36µM*,0.501µM*,0.447µM*,?,nt
COC(=O)c1cn[nH]c1NC(=S)Nc1ccccc1C,7.57µM*,3.55µM*,?,?,3.6%
CCOC(=O)c1cnc(SCC(=O)c2ccc(C)cc2)nc1N,0.7%,10.6%,-3.6%,6.4%,14.2%
N/C(=N\OC(=O)CCCOc1ccccc1)c1ccc(Br)cc1,-0.9%,4.2%,-1.0%,2.2%,22.9%
COc1ccc2nc(N3CCC(O)CC3)c(C#N)cc2c1,15.1µM*,4.7%,19.4%,6.3%,-9.2%
O=C(Nc1ccc(SC(F)F)cc1)c1ccccc1F,13.5µM*,1.78µM*,2.51µM*,?,17.8µM*
CC1=NN(c2ccc([N+](=O)[O-])cc2)C(=O)/C1=C\N(C)C,10.7µM*,1.8%,-0.9%,?,4.6%
CCCN1CCC(=O)N([C@H](CSc2ccccc2)CC(C)C)CC1,21.3µM*,3.16µM*,3.16µM*,?,nt
O=C(O)c1ccc(NC(=O)c2cccc(C(=O)Nc3ccc(C(=O)O)cc3)c2)cc1,-14.9%,3.2%,-4.4%,0.1%,nt

# From PubChem
